The values that follow come from PubChem BioAssay (NCI).

This is part of a sample that, as a whole, favours compounds with a hit. Of some 83,000 tested, about 20% had one in any assay.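 How to read the values: 0–100, growth inhibition (40 = 60% inhibited); 0, no net growth; -100 to 0, cell death (-40 = 40% of starting cells died; -100 = all dead).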 Unmarked numbers belong to inactive results. Active and inactive are the calls of the source. Rule for the calls: active = growth percent below 10; inactive = the rest.

Common to all, as to experiment: NCI-60 one-dose screen, 48 h (100 = growth as untreated, 0 = no growth, -100 = all killed)
What all share (settings): 10 µM unless noted

The test system of assay [1] is SR leukemia.
For assay [2], the system named is RPMI-8226 leukemia.
Assay [3] deals with OVCAR-8 ovarian.
Assay [4] concerns OVCAR-5 ovarian.
In assay [5] the test system is OVCAR-4 ovarian.
Assay [6] concerns SK-OV-3 ovarian.
Assay [7] relates to IGROV1 ovarian.
For assay [8], the system named is OVCAR-3 ovarian.
Assay [9] has as its system HS 578T breast.
Assay [10] relates to NCI/ADR-RES ovarian.
For assay [11], the system named is T-47D breast.
In assay [12] the test system is BT-549 breast.
The test system of assay [13] is MDA-MB-435 melanoma.
Assay [14] concerns SW-620 colon.
Assay [15] deals with MCF7 breast.
Assay [16] has as its system HCT-116 colon.
Assay [17] concerns HCC-2998 colon.
Assay [18] concerns KM12 colon.

As for `Cc1ccc(CSc2nc(-c3ccc(Cl)cc3)c(C#N)c(N3CCNCC3)n2)cc1`, the growth in assay [1] was -10.6% (active); in [2], 69.4%; in assay [3], 92%; in [4] it was 99.7%; in assay [5], 89.3%; in assay [6] it was 117%. In addition, the growth was 66.8% in assay [7]; 82.9% in assay [8]; 80.1% in assay [9]; 94.5% in assay [10]; 88.8% in assay [11]; 91% in assay [12]. Also, the growth in [13] is 81.2%; in assay [14] it was 83%; in assay [15], 58.5%; in assay [16], 66.9%; in [17], 87.2%; in assay [18], 84.7%.

As to `Cn1ccnc1C(=O)/C=C/c1ccc(CNC(=O)c2ccc(S(F)(F)(F)(F)F)cc2)cc1`, the growth in [1] was 4.16% (active); in assay [2], -10.9% (active); in assay [3] it was 26.4%; in assay [4], 22.4%; in assay [5] it was 35.6%; in assay [6] it was 66.8%. The growth in [7] was 16.7%; in [8] it was 16.8%; in assay [9], 23%; in assay [10], 12.2%; in assay [11] it was 25%; in [12] it was 35.6%. For the same compound, the growth is 55.5% in [13]; 9.31% (active) in [14]; 13.3% in assay [15]; -17.1% (active) in assay [16]; 11.5% in [17]; 13% in assay [18].

In the case of `Cc1ccc(-n2cc(/C=N/NC(=O)c3ccncc3)c(-c3ccc(S(C)(=O)=O)cc3)n2)cc1`, the growth in assay [1] is 63.5%; in assay [2] it was 96.5%; in assay [3] it was 98.7%; in assay [4], 103%; in assay [5], 102%; in assay [6], 96.1%. Besides, the growth in [7] is 77.8%; in [8], 82.3%; in assay [9], 90.3%; in assay [10] it was 51.7%; in assay [11], 93.1%; in assay [12] it was 74.1%. The growth is 23.6% in [13]; 64.6% in assay [14]; 72.2% in assay [15]; 61.1% in assay [16]; 98.1% in assay [17]; 58% in assay [18].

For the compound `Cc1ccc(-c2cc3nc(C(Cl)Cl)nc(-c4ccco4)n3n2)cc1`, the growth in [1] is 82.4%; in [2], -29.4% (active); in [3], 18.3%; in assay [4], 2.3% (active); in [5] it was 36%; in [6] it was 24.2%. Besides, the growth in [7] is 64.5%; in assay [8], -36.3% (active); in [9] it was -2.05% (active); in assay [10], 3.8% (active); in [11] it was 21.2%; in [12], 86.5%. Further, the growth in assay [13] is 18.1%; in assay [14], 8.55% (active); in assay [15], 3.51% (active); in [16], 1.68% (active); in assay [17], -50% (active); in assay [18], -21.3% (active).

Take `NC(N)=Nc1ccc(Oc2cccc(NC(N)=Nc3ccc(I)cc3F)c2)cn1`: the growth in assay [1] is 7.24% (active); in assay [2], 34.1%; in assay [3] it was 77.6%; in assay [4], 49%; in assay [5], 66.6%; in [6], 67.2%. Moreover, the growth is 39.7% in [7]; 41.7% in [8]; 53.3% in assay [9]; 95.2% in assay [10]; 26.1% in [11]; 89.5% in assay [12]. For the same compound, the growth is 68.3% in assay [13]; 76.3% in assay [14]; 7.64% (active) in assay [15]; 58.2% in [16]; 70.9% in assay [17]; 47.7% in [18].

On to `Cc1noc(C)c1CSc1nc2ccccc2n1-c1ccccc1`, for which the growth in [1] is 69.7%; in assay [2], 95.8%; in [3], 102%; in assay [4] it was 89%; in assay [5] it was 69.1%; in assay [6] it was 116%. For the same compound, the growth in assay [7] is 77%; in assay [8] it was 114%; in [9], 102%; in assay [10], 97.3%; in [11] it was 93.8%; in [12], 87.5%. Besides, the growth in assay [13] is 100%; in assay [14] it was 94.5%; in assay [15] it was 94.9%; in assay [16], 92.9%; in [17], 112%; in [18], 101%.

On to `COC(=O)C1(C)CCC[C@]2(C)[C@H]3C[C@H]4C(C(C)C)=C[C@]3(CC[C@@H]12)[C@H]1[C@@H]4[C@@H](OC(=O)c2ccco2)CC[C@@H]1OC(=O)c1ccco1` (some centres not stated), for which the growth in assay [1] was 93.4%; in [2] it was 99.5%; in [3], 100%; in [4], 107%; in assay [5] it was 103%; in [6], 115%. In addition, the growth in assay [7] is 99.4%; in assay [8], 123%; in assay [9] it was 110%; in assay [10], 107%; in assay [11] it was 98.9%; in [12], 99.8%. Also, the growth in assay [13] was 104%; in [14], 102%; in assay [15], 98.3%; in assay [16], 110%; in assay [17], 108%; in assay [18], 105%.

Turning to `CC/C(=C/c1cc(OC)ccc1O)c1ccc2cc(OC)ccc2[o+]1`, the growth is 18.3% in assay [1]; 79.4% in assay [2]; 87.1% in [3]; 82.8% in assay [4]; 89.8% in [5]; 60.2% in assay [6]. Further, the growth in [7] was 55.1%; in [8], 20.7%; in [9], 63.4%; in assay [10], 33.5%; in [11], 52.9%; in assay [12], 51.5%. Further, the growth in assay [13] is -28.3% (active); in [14], 33.2%; in assay [15], 16.6%; in assay [16], 26.8%; in [17], 81.8%; in [18], 46.1%.

On to `COc1ccc(-n2c(/C=C3\C(=O)Nc4ccccc43)ccc2CO)cc1`, for which the growth in assay [1] was 105%; in assay [2], 94.6%; in assay [3] it was 102%; in assay [4], 107%; in [5] it was 92.6%; in [6] it was 105%. Moreover, the growth is 98.5% in assay [7]; 114% in [8]; 106% in assay [9]; 102% in assay [10]; 88.8% in [11]; 100% in assay [12]. For the same compound, the growth in [13] is 94.8%; in [14], 98.6%; in assay [15], 93.3%; in assay [16], 95.6%; in assay [17], 113%; in assay [18], 19.3%.
